# What was measured:
# Assay in all cases: DAPPL (digital affinity profiling via proximity ligation, sequencing); 10 mM Tris-HCl pH 7.5, 50 mM NaCl, 1 mM DTT, 4% glycerol, room temperature, 30 min; GST-TFs on glutathione beads, 16-mer random dsDNA library, 0.1% formaldehyde crosslink after washing; high values mean tight binding
# FEV = target: T1, FEV (Homo sapiens, UniProt Q99581 1-238); conditions: protein: recombinant; tags: N-terminal GST; dsDNA, one strand shown
# T1 sequence: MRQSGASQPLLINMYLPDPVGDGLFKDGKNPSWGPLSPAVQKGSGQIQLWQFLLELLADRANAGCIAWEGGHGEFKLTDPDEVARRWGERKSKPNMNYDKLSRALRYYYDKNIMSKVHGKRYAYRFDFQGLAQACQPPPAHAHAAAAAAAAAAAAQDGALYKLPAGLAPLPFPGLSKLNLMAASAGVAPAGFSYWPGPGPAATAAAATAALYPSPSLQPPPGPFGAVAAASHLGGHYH
# In short: (§1)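 Pools of DNA-barcoded human transcription factors, expressed in yeast as GST fusions on glutathione beads and combined with a tag-only sample, were incubated with 200 nmole of a 16-mer random double-stranded DNA library. Incubation took 30 min at room temperature in Tris/NaCl/DTT/glycerol buffer and was followed by washing, 0.1% formaldehyde crosslinking, proximity ligation (BsaI/T4 ligase, 1 h, 37 °C), PCR amplification and sequencing on an Illumina NextSeq500. Binding signal is the ratio of a hexamer's read frequency for a factor to its frequency for the tag-only sample.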
# ETV5 = ETV5 (Homo sapiens, UniProt P41161 1-510); conditions: protein: recombinant; tags: N-terminal GST; dsDNA, one strand shown
# In short: as §1
# HSF1 = HSF1 (Homo sapiens, UniProt Q00613 1-529); conditions: protein: recombinant; tags: N-terminal GST; chain copies: 3; dsDNA, one strand shown
# In short: as §1
# SPIC = target: T2, SPIC (Homo sapiens, UniProt Q8N5J4 1-248); conditions: protein: recombinant; tags: N-terminal GST; dsDNA, one strand shown
# T2 sequence: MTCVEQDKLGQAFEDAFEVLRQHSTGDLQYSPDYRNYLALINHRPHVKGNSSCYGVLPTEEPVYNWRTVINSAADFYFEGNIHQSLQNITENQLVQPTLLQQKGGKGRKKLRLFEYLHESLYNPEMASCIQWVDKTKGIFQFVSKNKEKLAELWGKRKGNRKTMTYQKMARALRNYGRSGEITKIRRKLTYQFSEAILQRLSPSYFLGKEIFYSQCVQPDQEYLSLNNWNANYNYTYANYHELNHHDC
# In short: as §1
# ELF4 = ELF4 (Homo sapiens, UniProt Q99607 1-663); conditions: protein: recombinant; tags: N-terminal GST; dsDNA, one strand shown
# In short: as §1
# ELK4 = target: T3, ELK4 (Homo sapiens, UniProt P28324-2 1-405); conditions: protein: recombinant; tags: N-terminal GST; dsDNA, one strand shown
# T3 sequence: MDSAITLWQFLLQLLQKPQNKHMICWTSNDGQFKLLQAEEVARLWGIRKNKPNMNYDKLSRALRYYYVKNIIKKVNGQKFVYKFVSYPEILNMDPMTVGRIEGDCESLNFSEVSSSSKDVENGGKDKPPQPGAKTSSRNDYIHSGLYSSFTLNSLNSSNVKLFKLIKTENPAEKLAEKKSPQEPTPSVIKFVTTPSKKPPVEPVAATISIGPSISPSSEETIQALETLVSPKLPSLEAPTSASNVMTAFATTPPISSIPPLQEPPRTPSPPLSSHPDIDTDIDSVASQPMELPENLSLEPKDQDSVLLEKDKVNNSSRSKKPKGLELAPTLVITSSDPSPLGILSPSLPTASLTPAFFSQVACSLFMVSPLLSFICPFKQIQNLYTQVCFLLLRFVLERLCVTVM
# In short: as §1
# ETV2 = target: T4, ETV2 (Homo sapiens, UniProt O00321 1-342); conditions: protein: recombinant; tags: N-terminal GST; dsDNA, one strand shown
# T4 sequence: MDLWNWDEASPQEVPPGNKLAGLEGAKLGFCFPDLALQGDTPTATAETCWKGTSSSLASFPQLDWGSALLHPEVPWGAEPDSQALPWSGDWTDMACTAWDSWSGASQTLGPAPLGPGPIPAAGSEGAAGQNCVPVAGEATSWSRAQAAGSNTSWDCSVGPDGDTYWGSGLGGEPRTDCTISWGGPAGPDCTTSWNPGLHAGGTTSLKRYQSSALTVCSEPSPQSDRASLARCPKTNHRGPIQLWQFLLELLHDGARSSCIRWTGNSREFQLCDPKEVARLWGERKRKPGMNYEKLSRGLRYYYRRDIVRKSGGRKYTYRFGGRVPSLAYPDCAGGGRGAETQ
# In short: as §1
# ELF3 = target: T5, ELF3 (Homo sapiens, UniProt P78545 1-371); conditions: protein: recombinant; tags: N-terminal GST; dsDNA, one strand shown
# T5 sequence: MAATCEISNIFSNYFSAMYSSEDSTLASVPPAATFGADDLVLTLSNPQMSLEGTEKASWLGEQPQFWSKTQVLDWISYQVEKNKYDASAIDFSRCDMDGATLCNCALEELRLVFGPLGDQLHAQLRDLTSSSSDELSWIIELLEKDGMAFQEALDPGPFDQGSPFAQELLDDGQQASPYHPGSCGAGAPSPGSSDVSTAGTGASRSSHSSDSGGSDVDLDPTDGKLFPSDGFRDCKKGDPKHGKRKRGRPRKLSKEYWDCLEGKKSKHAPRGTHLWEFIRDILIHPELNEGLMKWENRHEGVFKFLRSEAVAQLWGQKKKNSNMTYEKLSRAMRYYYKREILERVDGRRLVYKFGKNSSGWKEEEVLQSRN
# In short: as §1
# CRX = CRX (Homo sapiens, UniProt O43186 1-299); conditions: protein: recombinant; tags: N-terminal GST; dsDNA, one strand shown
# In short: as §1
# ETV1 = ETV1 (Homo sapiens, UniProt P50549 1-477); conditions: protein: recombinant; tags: N-terminal GST; dsDNA, one strand shown
# In short: as §1
# ERF = target: T6, ERF (Homo sapiens, UniProt P50548 1-548); conditions: protein: recombinant; tags: N-terminal GST; dsDNA, one strand shown
# T6 sequence: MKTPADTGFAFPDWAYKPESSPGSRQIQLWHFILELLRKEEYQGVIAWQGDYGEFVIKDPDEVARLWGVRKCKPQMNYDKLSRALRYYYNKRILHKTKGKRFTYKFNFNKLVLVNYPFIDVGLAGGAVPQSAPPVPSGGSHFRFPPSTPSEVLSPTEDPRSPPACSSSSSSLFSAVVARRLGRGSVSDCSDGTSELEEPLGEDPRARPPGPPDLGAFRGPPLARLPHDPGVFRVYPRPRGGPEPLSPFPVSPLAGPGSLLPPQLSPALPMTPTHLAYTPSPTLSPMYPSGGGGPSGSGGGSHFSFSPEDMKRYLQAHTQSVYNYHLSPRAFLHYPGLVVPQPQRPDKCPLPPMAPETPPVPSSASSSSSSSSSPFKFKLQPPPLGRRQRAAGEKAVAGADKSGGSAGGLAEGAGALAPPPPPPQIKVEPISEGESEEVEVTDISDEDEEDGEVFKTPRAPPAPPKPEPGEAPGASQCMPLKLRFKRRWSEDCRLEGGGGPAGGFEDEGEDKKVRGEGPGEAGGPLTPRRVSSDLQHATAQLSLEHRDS
# In short: as §1
# ETV3L = target: T7, ETV3L (Homo sapiens, UniProt Q6ZN32 1-361); conditions: protein: recombinant; tags: N-terminal GST; dsDNA, one strand shown
# T7 sequence: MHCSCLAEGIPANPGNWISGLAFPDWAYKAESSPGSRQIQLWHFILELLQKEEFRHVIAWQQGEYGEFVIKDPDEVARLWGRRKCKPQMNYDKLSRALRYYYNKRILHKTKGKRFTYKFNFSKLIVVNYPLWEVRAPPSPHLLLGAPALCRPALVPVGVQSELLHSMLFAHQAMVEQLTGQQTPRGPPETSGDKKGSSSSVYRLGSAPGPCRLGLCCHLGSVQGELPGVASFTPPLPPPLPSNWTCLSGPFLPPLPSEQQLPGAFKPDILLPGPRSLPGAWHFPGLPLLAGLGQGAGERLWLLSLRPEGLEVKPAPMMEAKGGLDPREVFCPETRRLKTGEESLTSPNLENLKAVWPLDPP
# In short: as §1
# ETS2 = target: T8, ETS2 (Homo sapiens, UniProt P15036 1-469); conditions: protein: recombinant; tags: N-terminal GST; dsDNA, one strand shown
# T8 sequence: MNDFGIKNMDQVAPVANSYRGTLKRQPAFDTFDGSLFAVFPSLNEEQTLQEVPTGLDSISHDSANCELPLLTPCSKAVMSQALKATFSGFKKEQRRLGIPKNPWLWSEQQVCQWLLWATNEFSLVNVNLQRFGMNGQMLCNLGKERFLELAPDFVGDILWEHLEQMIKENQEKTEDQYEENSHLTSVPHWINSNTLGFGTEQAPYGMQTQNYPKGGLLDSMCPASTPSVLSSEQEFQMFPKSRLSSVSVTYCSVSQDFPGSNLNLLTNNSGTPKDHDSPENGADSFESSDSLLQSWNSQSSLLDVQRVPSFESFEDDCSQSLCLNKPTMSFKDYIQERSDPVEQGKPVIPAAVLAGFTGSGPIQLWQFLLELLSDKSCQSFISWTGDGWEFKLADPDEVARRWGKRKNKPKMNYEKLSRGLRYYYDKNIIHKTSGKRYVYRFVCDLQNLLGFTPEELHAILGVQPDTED
# In short: as §1
# SPDEF = target: T9, SPDEF (Homo sapiens, UniProt O95238 1-335); conditions: protein: recombinant; tags: N-terminal GST; dsDNA, one strand shown
# T9 sequence: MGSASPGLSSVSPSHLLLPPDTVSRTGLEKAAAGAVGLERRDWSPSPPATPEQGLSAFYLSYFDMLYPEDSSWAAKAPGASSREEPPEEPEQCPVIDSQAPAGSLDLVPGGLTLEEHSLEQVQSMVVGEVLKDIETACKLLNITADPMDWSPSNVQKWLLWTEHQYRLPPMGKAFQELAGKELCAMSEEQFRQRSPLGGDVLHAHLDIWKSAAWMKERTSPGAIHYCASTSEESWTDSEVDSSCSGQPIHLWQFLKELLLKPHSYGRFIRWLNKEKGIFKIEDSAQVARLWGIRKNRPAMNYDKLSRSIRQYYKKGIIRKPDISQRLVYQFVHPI
# In short: as §1
# ETV7 = target: T10, ETV7 (Homo sapiens, UniProt Q9Y603 1-341); conditions: protein: recombinant; tags: N-terminal GST; dsDNA, one strand shown
# T10 sequence: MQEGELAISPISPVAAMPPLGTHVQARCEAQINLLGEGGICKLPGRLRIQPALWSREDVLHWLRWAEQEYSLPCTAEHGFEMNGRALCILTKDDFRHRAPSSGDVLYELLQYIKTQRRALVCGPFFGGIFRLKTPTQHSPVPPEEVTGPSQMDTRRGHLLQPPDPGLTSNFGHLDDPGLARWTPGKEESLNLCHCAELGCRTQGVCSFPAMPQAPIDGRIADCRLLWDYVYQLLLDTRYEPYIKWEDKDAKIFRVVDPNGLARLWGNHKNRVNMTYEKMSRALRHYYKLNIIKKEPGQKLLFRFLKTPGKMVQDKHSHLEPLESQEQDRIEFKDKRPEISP
# In short: as §1
# ELF5 = target: T11, ELF5 (Homo sapiens, UniProt Q9UKW6-2 1-255); conditions: protein: recombinant; tags: N-terminal GST; dsDNA, one strand shown
# T11 sequence: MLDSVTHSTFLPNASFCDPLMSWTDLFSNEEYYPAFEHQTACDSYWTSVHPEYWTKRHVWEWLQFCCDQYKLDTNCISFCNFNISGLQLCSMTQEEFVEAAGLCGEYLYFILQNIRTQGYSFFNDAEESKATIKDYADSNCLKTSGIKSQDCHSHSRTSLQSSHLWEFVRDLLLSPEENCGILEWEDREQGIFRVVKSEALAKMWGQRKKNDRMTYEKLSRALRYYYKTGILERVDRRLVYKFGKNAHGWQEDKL
# In short: as §1
# ETV3 = target: T12, ETV3 (Homo sapiens, UniProt P41162-2 1-143); conditions: protein: recombinant; tags: N-terminal GST; dsDNA, one strand shown
# T12 sequence: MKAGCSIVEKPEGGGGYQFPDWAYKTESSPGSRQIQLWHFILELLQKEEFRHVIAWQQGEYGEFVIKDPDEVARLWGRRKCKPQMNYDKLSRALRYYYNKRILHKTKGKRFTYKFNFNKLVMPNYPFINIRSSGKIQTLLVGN
# In short: as §1
# ETV6 = ETV6 (Homo sapiens, UniProt P41212 1-452); conditions: protein: recombinant; tags: N-terminal GST; dsDNA, one strand shown
# In short: as §1
# HSF1, sequence (Q00613 whole entry): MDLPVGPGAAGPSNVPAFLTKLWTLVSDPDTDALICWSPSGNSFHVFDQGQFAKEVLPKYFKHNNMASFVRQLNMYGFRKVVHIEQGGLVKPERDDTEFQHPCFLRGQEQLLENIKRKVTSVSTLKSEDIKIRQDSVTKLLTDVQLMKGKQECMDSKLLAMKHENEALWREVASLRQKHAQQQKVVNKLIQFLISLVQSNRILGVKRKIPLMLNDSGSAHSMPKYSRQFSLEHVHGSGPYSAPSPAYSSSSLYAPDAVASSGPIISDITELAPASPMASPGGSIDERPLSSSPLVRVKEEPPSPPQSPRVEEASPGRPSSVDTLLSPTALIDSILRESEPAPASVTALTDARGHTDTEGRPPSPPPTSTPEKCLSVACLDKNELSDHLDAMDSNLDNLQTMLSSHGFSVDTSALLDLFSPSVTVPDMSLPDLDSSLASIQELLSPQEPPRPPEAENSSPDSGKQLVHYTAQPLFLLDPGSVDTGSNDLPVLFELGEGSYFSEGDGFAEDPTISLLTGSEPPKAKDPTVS
# ETV6, sequence (P41212 whole entry): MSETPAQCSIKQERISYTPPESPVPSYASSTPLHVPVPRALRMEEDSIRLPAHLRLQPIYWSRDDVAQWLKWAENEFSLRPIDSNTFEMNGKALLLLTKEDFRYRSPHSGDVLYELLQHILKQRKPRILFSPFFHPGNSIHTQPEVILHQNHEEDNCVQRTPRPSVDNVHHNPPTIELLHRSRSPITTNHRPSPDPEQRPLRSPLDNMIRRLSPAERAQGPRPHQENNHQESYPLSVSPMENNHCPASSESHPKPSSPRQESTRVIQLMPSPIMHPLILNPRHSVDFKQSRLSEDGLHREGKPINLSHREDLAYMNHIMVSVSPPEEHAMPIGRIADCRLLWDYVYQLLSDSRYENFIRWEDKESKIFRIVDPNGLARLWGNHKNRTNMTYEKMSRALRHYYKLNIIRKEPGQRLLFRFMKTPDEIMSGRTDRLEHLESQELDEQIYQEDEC
# CRX, sequence (O43186 whole entry): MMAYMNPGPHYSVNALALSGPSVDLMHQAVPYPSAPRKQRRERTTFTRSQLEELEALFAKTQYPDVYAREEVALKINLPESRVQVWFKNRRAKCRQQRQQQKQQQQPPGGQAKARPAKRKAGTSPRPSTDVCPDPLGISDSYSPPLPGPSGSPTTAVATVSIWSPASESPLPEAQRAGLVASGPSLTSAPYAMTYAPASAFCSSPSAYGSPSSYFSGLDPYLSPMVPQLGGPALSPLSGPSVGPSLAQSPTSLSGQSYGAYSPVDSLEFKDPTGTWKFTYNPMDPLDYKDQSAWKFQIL
# ETV5, sequence (P41161 whole entry): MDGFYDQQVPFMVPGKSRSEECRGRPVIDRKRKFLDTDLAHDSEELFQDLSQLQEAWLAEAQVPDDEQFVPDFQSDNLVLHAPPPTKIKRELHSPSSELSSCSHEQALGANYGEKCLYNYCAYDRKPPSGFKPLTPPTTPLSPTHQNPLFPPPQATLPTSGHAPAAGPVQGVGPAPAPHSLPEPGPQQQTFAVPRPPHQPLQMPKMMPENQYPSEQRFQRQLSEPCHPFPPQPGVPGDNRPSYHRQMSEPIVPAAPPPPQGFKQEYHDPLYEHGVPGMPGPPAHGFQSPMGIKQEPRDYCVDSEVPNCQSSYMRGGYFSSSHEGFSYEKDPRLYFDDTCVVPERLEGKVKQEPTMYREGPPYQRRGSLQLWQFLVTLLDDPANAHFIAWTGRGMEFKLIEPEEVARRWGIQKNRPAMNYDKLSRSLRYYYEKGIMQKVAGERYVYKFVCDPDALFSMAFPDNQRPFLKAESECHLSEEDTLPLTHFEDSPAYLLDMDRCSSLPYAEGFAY
# ELF4, sequence (Q99607 whole entry): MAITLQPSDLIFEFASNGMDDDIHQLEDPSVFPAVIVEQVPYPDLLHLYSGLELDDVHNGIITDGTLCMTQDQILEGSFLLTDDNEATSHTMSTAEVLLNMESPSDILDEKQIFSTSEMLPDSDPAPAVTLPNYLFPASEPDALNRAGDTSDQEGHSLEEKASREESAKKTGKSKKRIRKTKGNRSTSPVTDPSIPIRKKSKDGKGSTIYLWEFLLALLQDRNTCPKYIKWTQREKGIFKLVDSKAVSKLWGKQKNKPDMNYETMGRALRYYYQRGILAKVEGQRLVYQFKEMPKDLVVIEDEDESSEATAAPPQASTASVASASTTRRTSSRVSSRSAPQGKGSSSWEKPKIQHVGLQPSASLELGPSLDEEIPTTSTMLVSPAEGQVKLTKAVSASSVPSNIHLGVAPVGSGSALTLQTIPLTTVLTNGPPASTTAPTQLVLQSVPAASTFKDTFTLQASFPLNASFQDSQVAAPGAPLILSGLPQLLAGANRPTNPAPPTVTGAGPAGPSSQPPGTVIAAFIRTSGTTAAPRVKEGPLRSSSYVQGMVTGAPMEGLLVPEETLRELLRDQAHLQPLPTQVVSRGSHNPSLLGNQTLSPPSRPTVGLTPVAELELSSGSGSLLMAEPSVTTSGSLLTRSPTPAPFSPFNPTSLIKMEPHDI
# ETV1, sequence (P50549 whole entry): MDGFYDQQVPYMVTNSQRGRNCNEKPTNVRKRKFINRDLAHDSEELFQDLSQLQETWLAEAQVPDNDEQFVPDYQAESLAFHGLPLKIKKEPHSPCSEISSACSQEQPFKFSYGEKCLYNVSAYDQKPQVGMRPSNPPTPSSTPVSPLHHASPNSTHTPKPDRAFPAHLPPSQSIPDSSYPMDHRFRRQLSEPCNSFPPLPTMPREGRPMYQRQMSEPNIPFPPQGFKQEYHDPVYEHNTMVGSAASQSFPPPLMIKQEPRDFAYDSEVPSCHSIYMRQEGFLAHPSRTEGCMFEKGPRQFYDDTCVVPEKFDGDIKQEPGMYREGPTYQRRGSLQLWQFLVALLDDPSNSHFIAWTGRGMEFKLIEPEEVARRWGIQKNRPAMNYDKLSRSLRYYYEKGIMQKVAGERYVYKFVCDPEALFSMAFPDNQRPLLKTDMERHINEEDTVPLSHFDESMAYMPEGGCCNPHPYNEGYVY
sequence,measurement,setting,value
TTTTCT,binding signal,FEV,"1.26 fold enrichment (6-mer frequency, TF over GST control)"
same,binding signal,ETV5,"1.28 fold enrichment (6-mer frequency, TF over GST control)"
same,binding signal,HSF1,"2.46 fold enrichment (6-mer frequency, TF over GST control)"
same,binding signal,SPIC,"1.15 fold enrichment (6-mer frequency, TF over GST control)"
same,binding signal,ELF4,"1.46 fold enrichment (6-mer frequency, TF over GST control)"
same,binding signal,ELK4,"1.32 fold enrichment (6-mer frequency, TF over GST control)"
same,binding signal,ETV2,"1.48 fold enrichment (6-mer frequency, TF over GST control)"
same,binding signal,ELF3,"1.35 fold enrichment (6-mer frequency, TF over GST control)"
same,binding signal,CRX,"1.61 fold enrichment (6-mer frequency, TF over GST control)"
same,binding signal,ETV1,"1.21 fold enrichment (6-mer frequency, TF over GST control)"
same,binding signal,ERF,"1.36 fold enrichment (6-mer frequency, TF over GST control)"
same,binding signal,ETV3L,"1.35 fold enrichment (6-mer frequency, TF over GST control)"
same,binding signal,ETS2,"1.32 fold enrichment (6-mer frequency, TF over GST control)"
same,binding signal,SPDEF,"1.28 fold enrichment (6-mer frequency, TF over GST control)"
same,binding signal,ETV7,"1.42 fold enrichment (6-mer frequency, TF over GST control)"
same,binding signal,ELF5,"1.26 fold enrichment (6-mer frequency, TF over GST control)"
same,binding signal,ETV3,"1.54 fold enrichment (6-mer frequency, TF over GST control)"
same,binding signal,ETV6,"1.32 fold enrichment (6-mer frequency, TF over GST control)"
